The text below walks through data of PubChem BioAssay (NCI).

Several values for one entry are separate records, joined by “and”; a condition that tells them apart may be missing. Identical values can stand only once. This is part of a sample that, as a whole, favours compounds with a hit. Of some 83,000 tested, about 20% had one in any assay.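 Note: values are percent growth. 100 is the growth of untreated cells, values between 100 and 0 indicate rising inhibition; between -100 and 0 indicates cell death.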 Unmarked numbers belong to inactive results. Activity calls are given as the source filed them. Rule for the calls: active = growth percent below 10; inactive = the rest.

Some test systems named below: DU-145 prostate; K-562 leukemia; MALME-3M melanoma; MDA-MB-231 breast; RXF 393 renal; SF-268 CNS; SF-295 CNS; SF-539 CNS; UACC-257 melanoma; M14 melanoma.
Experiment in all cases: NCI-60 one-dose screen, 48 h (100 = growth as untreated, 0 = no growth, -100 = all killed)
Conditions in all cases: 10 µM unless noted

For `CCC1CCC(=O)O1` (stereo not given), the growth is 112% and 116% in the test on DU-145 prostate; 110% and 119% with K-562 leukemia; 98.2% and 116% with MALME-3M melanoma; 106% and 112% in the test with MDA-MB-231 breast; 101% and 124% in the test with RXF 393 renal; 106% and 110% in the test with SF-268 CNS. Moreover, the growth with SF-295 CNS is 119%; with SF-539 CNS, 98.7% and 106%; in the test on UACC-257 melanoma it was 105%; in the test with M14 melanoma, 107% and 114%.

As for `Cc1cc(N(CCCl)CCCl)ccc1/C=N\NC(=O)c1cccnc1`, the growth in the test with DU-145 prostate was 75.6% and 75.4%; in the test with K-562 leukemia it was 85.2% and 91.8%; with MALME-3M melanoma, 107%; in the test with MDA-MB-231 breast, 112% and 94.5%; in the test on RXF 393 renal, 100% and 85.6%; with SF-268 CNS, 80.4% and 72.5%. Moreover, the growth in the test on SF-295 CNS was 49.6%; in the test with SF-539 CNS, 54.2% and 73.7%; in the test with UACC-257 melanoma, 84.9% and 88.6%; in the test with M14 melanoma it was 96% and 92.1%.

For `CCC1(CCSC#N)C(=O)NC(=O)NC1=O`, the growth is 106% in the test with DU-145 prostate; 86.5% with K-562 leukemia; 86.2% in the test with MALME-3M melanoma; 106% in the test with MDA-MB-231 breast; 117% with RXF 393 renal; 97.2% with SF-268 CNS. Besides, the growth with SF-295 CNS was 100%; with SF-539 CNS it was 94.9%; with UACC-257 melanoma, 98.9%; in the test with M14 melanoma, 94.6%.

For `CC/C(Cc1ccccc1)=C(\c1ccc(OCCN2CCCC2)cc1)c1ccc(OC(=O)NCc2ccccc2)cc1`, the growth is 61.1% in the test with DU-145 prostate; -39.1% (active) in the test with K-562 leukemia; -59.6% (active) in the test on MALME-3M melanoma; 51.6% with MDA-MB-231 breast; 56.5% in the test on RXF 393 renal; 67.7% in the test on SF-268 CNS. The growth in the test with SF-295 CNS was 86.2%; with SF-539 CNS, 59%; in the test with UACC-257 melanoma it was 58.1%; with M14 melanoma, -60.7% (active).

Regarding `CCCC1CCCCC12C(=O)NC(=O)NC2=O` (stereo not given), the growth with DU-145 prostate was 104% and 109%; in the test on K-562 leukemia, 101%; in the test with MALME-3M melanoma it was 86.4% and 112%; in the test with MDA-MB-231 breast, 89.3% and 120%; in the test with RXF 393 renal, 104% and 110%; in the test on SF-268 CNS it was 105% and 102%. The growth in the test on SF-295 CNS is 95.5% and 108%; in the test with SF-539 CNS, 97.1% and 111%; with UACC-257 melanoma, 103% and 94.1%; in the test with M14 melanoma it was 96.4% and 96.9%.

As to `CCC(Br)(CC)C(=O)NC(N)=O`, the growth in the test on DU-145 prostate is 107%; with K-562 leukemia, 105%; with MALME-3M melanoma it was 106%; in the test on MDA-MB-231 breast, 121%; in the test with RXF 393 renal it was 114%; in the test on SF-268 CNS it was 102%. Moreover, the growth with SF-295 CNS is 97.7%; with SF-539 CNS it was 89.9%; in the test with UACC-257 melanoma it was 104%; in the test with M14 melanoma it was 102%.

As for `O=C(NCCCN1CC1)Nc1cccc2ccccc12`, the growth is 104% and 102% with DU-145 prostate; 86.4% with K-562 leukemia; 75.8% and 104% in the test with MALME-3M melanoma; 94.3% and 105% in the test on MDA-MB-231 breast; 108% and 107% in the test on RXF 393 renal; 83.5% and 96.9% with SF-268 CNS. Besides, the growth with SF-295 CNS was 114% and 88.2%; in the test with SF-539 CNS it was 93.7% and 113%; with UACC-257 melanoma it was 96.9% and 94.2%; with M14 melanoma it was 99.6% and 98.8%.

With `CCCCCCCCCCCCCCCCCC1OCC(COC(=O)O[C@@H](C(=O)O[C@H]2C[C@@]3(O)[C@@H](OC(=O)c4ccccc4)[C@@H]4[C@]5(OC(C)=O)CO[C@@H]5C[C@H](O)[C@@]4(C)C(=O)[C@H](OC(C)=O)C(=C2C)C3(C)C)[C@@H](NC(=O)c2ccccc2)c2ccccc2)O1` (stereo not given in full), the growth in the test with DU-145 prostate is 44.4%; in the test with K-562 leukemia, 18.8%; in the test with MALME-3M melanoma, 59.3%; in the test on MDA-MB-231 breast it was 81.8%; in the test on RXF 393 renal, 28.1%; with SF-268 CNS it was 59.1%. In addition, the growth in the test with SF-295 CNS was 48.4%; in the test on SF-539 CNS, 51.2%; in the test on UACC-257 melanoma, 69.8%; in the test with M14 melanoma, 37.8%.

`C[N+]1(C)CCCC1c1cccnc1` (stereo not given): the growth in the test on DU-145 prostate is 110%; in the test on K-562 leukemia it was 99.3%; in the test on MALME-3M melanoma, 92.1%; in the test with MDA-MB-231 breast it was 109%; with RXF 393 renal, 102%; in the test with SF-268 CNS, 108%. Besides, the growth with SF-295 CNS is 100%; in the test on SF-539 CNS it was 107%; in the test on UACC-257 melanoma, 96.9%; with M14 melanoma, 97.5%.

Take `Nc1ccc2c(c1)Cc1cc(N)ccc1-2`: the growth in the test on DU-145 prostate is 107%; in the test with K-562 leukemia, 112%; with MALME-3M melanoma, 85.7%; with MDA-MB-231 breast it was 75.6%; in the test on RXF 393 renal it was 87.9%; in the test with SF-268 CNS, 95.4%. The growth is 100% with SF-295 CNS, 96.8% in the test on SF-539 CNS, 91.3% with UACC-257 melanoma and 92.7% in the test on M14 melanoma.

Consider `O=[N+]([O-])c1cc(Cl)c(Cl)c([N+](=O)[O-])c1Cl`, for which the growth with DU-145 prostate was 85.4%; in the test with K-562 leukemia, 7.08% (active); in the test on MALME-3M melanoma, -26% (active); with MDA-MB-231 breast, 91.8%; with RXF 393 renal, 55.5%; in the test with SF-268 CNS, 84.2%. For the same compound, the growth in the test on SF-295 CNS was 134%; in the test on SF-539 CNS it was 103%; in the test on UACC-257 melanoma it was 16.1%; in the test with M14 melanoma it was 3.65% (active).
